# About 79,000 compounds went through this panel and 15% of them were active in at least one assay; those are over-represented in the sample as a whole. A number with no mark means an inactive call. Active and inactive are the calls of the source. Cut-off read from the data, not from the text of the source: active = growth inhibition above about 70%; inactive = the rest.
# Key:
# [1] = NCI Yeast Anticancer Drug Screen. Data for the rad50 strain (AID 155);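 note: 0% = growth of vehicle-only cultures of the same strain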; conditions: S. cerevisiae rad50 strain growth inhibition; at 50.0 µM; hits give high values
# How it was run: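 Readout: growth inhibition relative to vehicle-treated cultures. Compound exposure was carried out in a genetically defined yeast strain deficient in DNA damage repair.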
# [2] = NCI Yeast Anticancer Drug Screen. Data for the mec2-1 strain (AID 157); conditions: S. cerevisiae mec2-1 strain, at 50.0 µM, hits give high values
# How it was run: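 mec2-1 yeast strain, carrying an alteration in DNA damage repair or cell cycle control, was exposed to compounds; growth inhibition was measured relative to vehicle-treated controls.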
# [3] = NCI Yeast Anticancer Drug Screen. Data for the sgs1 mgt1 strain (AID 161);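 note: 0% = growth of cultures given vehicle only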; conditions: S. cerevisiae sgs1 mgt1 strain, at 50.0 µM, hits give high values
# How it was run: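 This yeast growth screen uses a strain with defined DNA-repair lesions; compound-treated growth is compared with vehicle-treated growth.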
# [4] = NCI Yeast Anticancer Drug Screen. Data for the cln2 rad14 strain (AID 165);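 note: 0% = growth equal to vehicle treated cultures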; conditions: S. cerevisiae cln2 rad14 strain, at 50.0 µM, hits give high values
# How it was run: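 Yeast carrying cln2 and rad14 alterations (cell cycle control and DNA damage repair) were exposed to compounds. Growth inhibition was measured against vehicle-treated controls.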
# [5] = NCI Yeast Anticancer Drug Screen. Data for the bub3 strain (AID 167); conditions: S. cerevisiae bub3 mutant strain, at 50.0 µM, hits give high values
# How it was run: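 Readout: yeast growth inhibition, expressed relative to vehicle-only wells. The test organism is a mutant strain from a panel with lesions in DNA repair or checkpoint genes.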
# [6] = NCI Yeast Anticancer Drug Screen. Data for the mlh1 rad18 strain (AID 175); conditions: S. cerevisiae mlh1 rad18 strain growth inhibition; at 50.0 µM; hits give high values
# How it was run: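 Growth inhibition of the yeast strain was measured after compound exposure and expressed relative to vehicle-treated controls. The strain carries defined defects in DNA damage repair.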
Compound,growth inhibition [1],growth inhibition [2] [%],growth inhibition [3],growth inhibition [4] [%],growth inhibition [5] [%],growth inhibition [6]
O=C(Nc1ccc(Cl)cc1Cl)C(=O)C(C(=O)c1ccc2ccccc2c1)C1OC(=O)c2ccccc21 (stereo not given),13.4%,21.6,2.7%,15.9,-12.6,-6.45%
CN(C)CCNC(=O)c1cnn(C)c1[N+](=O)[O-],26.4%,8.75,17.3%,13.2,0,-59.1%
O=C1NC(CCl)(CCl)CO1,4.15%,8.85,-1.7%,5.45,-2.05,10.1%
CC1=COC2(CC1)OC1CC3C4CCC5CC(O)CCC5(C)C4CCC3(C)C1C2C (stereo not given),72.5% (active),60,87.3% (active),45.5,39.5,83% (active)
CCOC(=O)C(O)(NC(=O)c1ccc(F)cc1)C(F)(F)F (stereo not given),12.2%,1.85,-9.9%,17.1,-10.2,-23.9%
CCN(CC)Cc1cc(Nc2ccnc3ccc4nn(C)nc4c23)ccc1O,-16.4%,-19.4,-28.1%,4.45,6.65,-1.75%
O=[N+]([O-])c1ccc(S(=O)(=O)c2ccc(NCN3CCCCC3)cc2)cc1,25.1%,6.2,26.9%,-3.95,13.7,17.6%
Cc1cccc2c1c1ccc3c(c1n2C)C(=O)C=CC3=O,5.05%,-12.4,4.6%,18.6,-11.2,-5%
COc1ccc2cc(C(C)C(O)c3cc(F)c(F)c(F)c3F)ccc2c1 (stereo not given),-21.1%,-30.3,-10.7%,0.15,-1.25,-20.5%
COC(=O)Cc1ccc2c(c1)Sc1ccc(CC(=O)OC)cc1N2C,-4.75%,-43.8,-10.1%,-18.2,34.7,-36.3%
C1=C(c2ccccc2)NC2=N[C@H]3CCCC[C@@H]3N2C1c1ccccc1 (stereo not given in full),18.9%,10.4,22.8%,-7.55,33.8,91.5% (active)
COc1cc([N+](=O)[O-])c(S(=O)(=O)O)cc1-n1nc(-c2ccccc2)n[n+]1-c1cc(S(=O)(=O)[O-])c([N+](=O)[O-])cc1OC,-5.65%,4.15,-13.3%,-22.7,-20.4,16.2%
CC(C)c1ccc(/C(O)=C/C(=O)C(=O)/C=C(/O)c2ccc(C(C)C)cc2)cc1,31.4%,2.25,1.25%,9.6,2.5,10.7%
CCN(CC)C(=O)CCC1CCCCC1,-35%,-18.9,-11.9%,-39.3,-14.1,-23.5%
Cc1cc2nc(-c3ccccc3O)[nH]c2cc1C,-14.2%,-29.9,-5.25%,2.1,-29.6,9.35%
CC12CC3C(CC1SCC(=O)O2)C3(C)C (stereo not given),-27.2%,-1.1,-44.8%,1.4,-25.1,-26.2%
C/C=C1/CC(C)C(C)(O)C(=O)OCC2C(O)CN3CCC(OC1=O)C23 (stereo not given),12.4%,-2.3,-15.5%,-10.3,-3.85,-43.6%
Cc1ccc(S(=O)(=O)N2C(=N)C(=S)N(C)C2=O)cc1,-42.9%,-10.3,-15.4%,-30.4,-15.8,12.4%
CCOC(=O)C1=C(C(=O)c2ccc(C)cc2)C(c2c(Cl)cccc2Cl)C(C(=O)c2ccc(C)cc2)=C(C(=O)OCC)N1,18.4%,21.1,37.8%,44.5,54.9,38%
Nc1cccc(-c2nc3ccccc3[nH]2)c1,-21.9%,-26.4,-17.8%,-9.2,-20.2,-14.6%

Compound,growth inhibition [1],growth inhibition [2] [%],growth inhibition [3],growth inhibition [4] [%],growth inhibition [5] [%],growth inhibition [6]
Cc1c(C)c(CSC#N)c(C)c(C)c1CSC#N,53.8%,-13.6,-10.1%,-1.9,8.2,8.55%
CC(C)Sc1nc(NC(=O)N(C)N=O)cc(=O)[nH]1,-3.4%,-3.45,19.6%,27.5,-9.95,-32.1%
O=C1C(=O)c2ccccc2C(O)=C1Cc1ccccc1,-15.2%,13.8,-11.9%,7.5,-36.8,1.85%
CC(=O)C1CCC2C3C=C(C)C4=CC(=O)CCC4(C)C3(F)C(=O)CC12C (stereo not given),13.8%,-12.2,6%,-13.1,14.2,15.9%
O=C(Nc1ccccc1-c1ccccc1)c1cccnc1,2.65%,22.6,9.2%,8.1,-11.2,5.45%
O=C(O)COc1c(Cl)cc(Cl)c2cccnc12,28.9%,-3.85,-15.7%,-16.9,-63.2,-4.45%
COC(=O)/C(=N/O)C(C(=O)C=C(C)C)C(=O)C(=O)Nc1nc2ccc([N+](=O)[O-])cc2s1 (stereo not given),18%,-4.55,10%,-58.8,5.95,6.25%
CS/C(=N/N=C/c1ccc2ccccc2n1)SS/C(=N/N=C\c1ccc2ccccc2n1)SC,-8.05%,13.8,-12.4%,-19.9,-0.3,-39.9%
CC(=O)c1ccc(C(=O)c2cccnc2)cc1,-17%,-9.2,-0.4%,-49.3,-14.7,7.4%
CCCCCCCCCCCC1=c2o[nH]c2=C(c2ccccn2)C(=O)C1=O,-15.2%,-6.6,6.5%,-45.5,11.4,-0.75%
Cc1cc2nc3c(=O)[nH]c(=O)nc-3n(CCOC(=O)CCC(=O)O)c2cc1C,-8.35%,9.45,10.5%,0.2,3.1,3.95%
CCC(C)CCC(=O)C(C)C=O (stereo not given),-0.8%,-7.3,3%,-5.9,-6.2,-3.85%
COc1cc(/C=C/C(=O)O)cc(OC)c1OC,-4.95%,-2.1,12.9%,6.1,11.2,10.7%
O=C1OC(/C=C/c2ccccc2)=NC/1=C\c1ccccc1Cl,29.8%,15.4,35%,21.6,17.4,20.4%
CC(=O)OCC1OC(Nc2[nH]c(=O)n(C)c(=O)c2C(=O)CCl)C(OC(C)=O)C(OC(C)=O)C1OC(C)=O (stereo not given),5.15%,18.5,2.45%,-2.55,-3.8,-4.15%
O=S(=O)([O-])[O-].O=c1[nH]cnc2[nH]ncc12.O=c1[nH]cnc2[nH]ncc12.[Cu+2],-22.1%,-7.95,-47.2%,-32,-18.7,-18.1%
CCOC(=O)Nc1cc(Cl)c2ncn(C(=O)OCC)c2n1,40.3%,16.2,10.9%,18.9,3.05,17.9%
COC(=O)C1OC1c1ccncc1 (stereo not given),19.1%,6.15,32.3%,5.3,0.1,5.5%
BrCCC1(CCBr)CCCCC1,54%,39.4,44.6%,24.9,48.6,57.8%
N#Cc1c(-c2cccn(-c3ccccc3)c2=O)cc(-c2ccccc2)[nH]c1=O,1.55%,-5.65,-5.7%,-19.1,0.9,9.1%

# — PubChem BioAssay (NCI)
